Shown are actives, neighbours in structure and some others; about 7.9% of the full set was active somewhere.
HT1080NT lethal = kills 2HG-producing HT-1080-NT fibrosarcoma cells; HT-1080-NT fibrosarcoma viability, CellTiter-Glo ATP luminescence, 48 h; Potency, µM (top dose mostly 46.1 µM), for inactives: at the highest dose activity, negative = less viability, actives largely listed as cytotoxic; 360,000 compounds, 1.6% hits;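 also: NT is the 2HG producing partner of a matched IDH1 knockdown line; 0% = DMSO-treated cells and -100% = media-only wells without cells; nearly all actives have a fitted effect of over 55% in size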
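HT-1080-NT; 750 cells/well; 5% FBS RPMI; 48 h compound, 37 degrees C; CellTiter-Glo luminescence; curve fitting and curve-class assignment.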
KB-V1 MDR tox = kills drug-selected multidrug resistant KB-V1 cells | KB-V1 MDR cells viability, CellTiter-Glo, 72 h | Potency, µM (series often up to 46.1 µM), usual class: cytotoxic | 400,000 compounds, 3.4% hits | AID 1347076; also: % is scaled to controls: 0 for no effect and ±100 for the full control effect; nearly all actives have a fitted effect of over 60% in size
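Cells of the MDR subline KB-V1 are plated, dosed with compound at multiple concentrations, and incubated 72 h at 37 degrees C; CellTiter-Glo is then added and luminescence read after 10 min.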
SW480 rerep = induces DNA re-replication in SW480 colon adenocarcinoma cells; Potency, µM (doses to about 46.1 µM), for the others: top-dose re-replication activation, most hits filed as activators; 340,000 compounds, 1.8% hits; AID 624297; SW480 DNA re-replication, Hoechst DNA content imaging, 48 h; also: % of control where 0% means no effect; nearly all actives have a fitted effect of over 55% in size
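Cells (250 per well) received 23 nL compound or DMSO by pin tool and were kept 48 hr at 37 C, 5% CO2. Nuclei were then stained with Hoechst for 40 min and scanned for DNA content.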
HT1080 IDH1KD tx = kills HT-1080 cells with IDH1 knockdown. HT-1080 IDH1 knockdown viability, ATP luminescence, 48 h. Potency, µM (highest dose often 46.1 µM), inactives show at the top dose activity, negative = toxicity, hits mostly cytotoxic. 360,000 compounds, 2% hits. AID 686971;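 also: 0% = DMSO wells and -100% = cell-free medium wells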
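Using the IDH1-knockdown HT-1080 line run in the same batch and compound series as the NT line, viability after 48 h at 37 °C was determined by CellTiter-Glo luminescence and expressed as % activity.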
MCF10A rerep = inducers of DNA re-replication in MCF 10A breast cells; AID 624296; MCF 10A DNA re-replication, Hoechst nuclear intensity, 48 h; Potency, µM (highest dose often 46.1 µM), without a hit: at the highest dose activity, positive = re-replication, actives largely listed as activators; 350,000 compounds, 2.9% hits; also: % of control where 0% means no effect; nearly all actives have a fitted effect of over 50% in size
KB-3-1 tox = kills parental KB-3-1 adenocarcinoma cells | KB-3-1 viability, CellTiter-Glo ATP luminescence, 72 h | Potency, µM (titrated, usually from 46.1 µM), actives largely listed as cytotoxic | 400,000 compounds, 1.4% hits; also: % is scaled to controls: 0 for no effect and ±100 for the full control effect; nearly all actives have a fitted effect of over 60% in size
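Cytotoxicity measured as CellTiter-Glo luminescence after 72 h at 37 C. Compound titrations were pinned onto drug-naive KB-3-1 parental adenocarcinoma cells grown in DMEM with 10% FBS, and normalized data fitted to concentration-response curves.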
* hit, by the source's call; i = inactive; ? = inconclusive; . = not tested or not shown; [ ] = remark or other dose. Calls follow the shape of the dose curve; as a rule, active = well fitted curve in the direction sought with a large enough effect; inconclusive = small, poorly fitted or top-dose-only effect, or another doubt; inactive = no such curve, though single readings can be large; an effect the other way counts as inactive or inconclusive. Potency is read from the fitted curve at half-maximal effect.

SMILES	HT1080NT lethal	KB-V1 MDR tox	SW480 rerep	HT1080 IDH1KD tx	MCF10A rerep	KB-3-1 tox
CC1CN(CCCCSc2ccc(Cl)cc2)CC(C)O1 (stereo not given)	-8.1%	i	?	-3.5%	23.1µM*	i
Cc1ccc(C)c(S(=O)(=O)N2CCCC2CNC(=O)C(=O)NCC2CCCO2)c1 (stereo not given)	17.8%	i	5.8µM*	13.3%	27.2%	i
CC(NC(=O)/C(C#N)=C/c1ccc([N+](=O)[O-])o1)c1ccccc1 (stereo not given)	-22.8%	i	3.66µM*	6.51µM*	3.66µM*	?
COCc1ccc(CN2CCC(C(=O)Nc3cccc(-c4cccc(Cl)c4)c3)CC2)o1	14.6µM*	?	?	16.4µM*	?	?
CCCCc1ccc(NC(=S)NCCc2ccc(S(N)(=O)=O)cc2)cc1	-0.1%	i	10.4%	-25.3%	2.3%	i
N#C/C(=C(/O)CCl)c1nc(-c2ccccc2)cs1	-27.7%	?	?	-29.8%	?	?
CCC(C)Sc1ccc([C@@H]2[C@H]3C(=O)N(CC)C(=O)[C@H]3[C@]3(C(=O)OC)CCCCN23)cc1 (stereo not given in full)	-21.3%	10.3µM*	?	-30.0%	8.4%	?
O=C(CSc1nnc(SCc2ccc(Cl)cc2)s1)N/N=C/c1c[nH]c2ccccc12	?	?	?	18.4µM*	?	?
CCOC(=O)c1cnc2c(C)cc(Cl)cc2c1NCCCN1CCOCC1	2.0%	i	-0.1%	5.4%	23.1µM*	i
COc1ccc(/C=N/Nc2nc(-c3cccc(S(=O)(=O)N4CCCC4)c3)cs2)cc1OC	1.6%	i	-3.6%	6.1%	13.4%	i
COc1cc(C(=O)N(Cc2cccc(Cl)c2)C2CCS(=O)(=O)C2)cc(OC)c1OC (stereo not given)	-0.2%	i	-23.4%	19.6%	-178.0%[0.0737 µM]	i
Cc1cc(N2CCOCC2)nc2ccc(NC(=O)CCC(=O)N3CCN(c4ccccc4)CC3)cc12	5.2%	i	-5.6%	0.0%	0.7%	i
O=C(CCS(=O)(=O)c1ccc(F)cc1)Nc1nnc(-c2ccc(F)cc2)o1	-7.0%	i	?	1.0%	?	i
Cc1ccc(-c2csc(/C(C#N)=C(\O)CCl)n2)cc1	-20.8%	i	6.1%	-13.0%	16.4µM*	i
Cc1nc2c3ccccc3n(Cc3ccccc3F)c2s1	-19.2%	?	16.8%	-22.7%	14.6µM*	i
CCCN1CCN(CCCNC(=O)c2ccc3c(c2)sc2nc(-c4ccc(OCC)cc4)cn23)CC1	.	?	.	.	.	18.4µM*
O=C(c1cccs1)N1CCN(c2ccc(F)cc2)CC1	17.0%	i	-5.5%	8.3%	-0.2%	i
CCCCNC(=S)NCc1ccc2[nH]c3c(c2c1)CCCC3	-0.5%	20.6µM*	-15.8%	-8.5%	4.3%	i
CCOC(=O)/C(=C\c1ccc(OC)c(OC)c1)C(=O)c1cccnc1	-25.2%	i	20.2%	-14.4%	25.9µM*	i
O=C(N/N=C/c1sc(N2CCOCC2)nc1-c1ccccc1)c1ccc(O)cc1	-19.5%	i	0.7%	-25.7%	?	i
CCOC(=O)c1sc2ncn(CC(=O)Nc3cc(C)cc(C)c3)c(=O)c2c1C	.	i	.	.	.	i
Cc1cccc(CN2CCc3c(OCC(=O)NCc4ccco4)cccc3C2=O)c1	-5.5%	14.6µM*	7.5%	-10.9%	3.5%	i
CCOc1cccc(=O)c2c(C)oc(C)c12	1.2%	?	17.6%	10.0%	?	i
COc1cccc(CNC(=O)c2cc3c(=O)oc4ccc(C)cc4c3s2)c1	.	i	.	.	.	i
O=C(NC1CCN(Cc2ccccc2)CC1)c1cccc(S(=O)(=O)Nc2cc(C(F)(F)F)ccc2Cl)c1	-1.6%	23.1µM*	27.8%	-10.8%	?	?
SMILES	HT1080NT lethal	KB-V1 MDR tox	SW480 rerep	HT1080 IDH1KD tx	MCF10A rerep	KB-3-1 tox
Cc1cccc(N2CCN(C(=O)COc3ccc4ccc(=O)oc4c3)CC2)c1C	-21.7%	i	-4.4%	2.8%	-8.2%	i
CC(C)Sc1nsc2nc(=O)c(/C=C3\C=Nc4ccccc43)c(N)n12	-22.6%	i	?	-24.4%	18.4µM*	i
Cc1nc(SC2CC(=O)N(c3ccccc3)C2=O)nc2c1CCCC2 (stereo not given)	?	?	?	11.2µM*	-24.7%	i
O=C(Nc1cc(C(=O)N2CCN(c3ccccc3)CC2)ccc1Cl)c1cccs1	-3.2%	8.2µM*	3.1%	-8.0%	0.0%	i
CCS(=O)(=O)c1ncc(N(Cc2ccccc2)Cc2ccco2)c(C(=O)Nc2ccccc2C)n1	.	i	.	.	.	i
COc1ccc(Nc2cc(C)nc(NCc3ccccc3)n2)cc1	18.4µM*	?	-0.9%	20.6µM*	6.6%	?
COc1cc(/C=C2\CC/C(=C\c3cc(OC)c(OC)c(OC)c3)C2=O)cc(OC)c1OC	-4.0%	i	?	-2.8%	5.8µM*	i
CCn1ncc(C2=NOC(C(=O)NCCc3ccccc3)C2)c1C (stereo not given)	10.2%	?	-15.1%	9.8%	?	i
COC(=O)c1ccc(/C=C(\C#N)c2ccccn2)cc1	-0.8%	i	-9.5%	-12.3%	?	?
COc1ccc(-c2c(C(F)(F)F)nn(C)c2NC(=O)c2cccnc2)cc1	1.3%	i	-27.6%	-5.2%	?	i
O=C(c1noc2c1CCc1ccccc1-2)N1CCOCC1	2.3%	16.4µM*	-10.4%	-19.6%	-8.9%	i
CCN(CC)S(=O)(=O)c1ccc(C(=O)OC2CCCCC2CN(C)C)cc1 (stereo not given)	-8.5%	i	?	-8.7%	0.103µM*	i
O=C(COC(=O)c1cccc(S(=O)(=O)N2CCCC2)c1)Nc1ccc(Cl)cc1	0.0%	i	.	0.7%	.	i
COc1cc2c(cc1OC)C(C)N(C(=O)c1cccc([N+](=O)[O-])c1)CC2 (stereo not given)	-9.0%	?	1.1%	-26.6%	17.4%	i
CN(Cc1ccccc1F)C(=O)CCCNC(=O)c1ccc(Cl)cc1	9.8%	i	-3.9%	11.0%	?	i
COc1cc(C(=O)N2CCN(c3ccc(C)cc3C)CC2)cc(OC)c1OC	4.61µM*	?	6.51µM*	5.8µM*	18.4µM*	2.31µM*
O=[N+]([O-])c1ccc(NC2CCCC2)cc1	6.8%	?	-1.0%	8.1%	11.1%	i
COc1ccc(OC)c(NC(=O)c2ccccc2SC)c1	24.1%	18.4µM*	-1.4%	6.7%	2.2%	i
CCN(CC)CCN1C(=O)C(=O)/C(=C(/O)c2ccncc2)C1c1ccccc1F (stereo not given)	20.3%	i	-1.4%	4.4%[9.24 µM]	-1.7%	i

Screening data from PubChem BioAssay.
